Hits are enriched below; roughly 1.6% of the tested compounds scored in any of these assays.
KCNQ2 enhance – enhances the rat KCNQ2 potassium channel; actives 0.54% (n = 310,000); CHO-K1 KCNQ2, FluxOR thallium flux fluorescence; active compounds read high; O88943; B-score at 10 µM;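 active means fluorescence ratio B-score at least 3 SD of library B-scores, with initial fluorescence B-score within 3 of them, cut at about 5.3 in these data; same plate scores as AID 2156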;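 further: B-score of peak minus minimum over baseline fluorescence ratio after K+ and Tl+ stimulus; positive B-score means potentiation of KCNQ2 with more thallium influx and brighter signal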
KCNQ2 block – inhibitors of rat KCNQ2 potassium channel. O88943. CHO-K1 KCNQ2, FluxOR thallium flux, 20 min; active compounds read low. B-score at 10 µM. actives 1.1% (n = 310,000);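 active means fluorescence ratio B-score at most minus 3 library SDs, with starting brightness B-score within 2 library SDs, cut at about -5.5 in these data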
Kir21 confirm – confirmation of mouse Kir2.1 potassium channel inhibitors. shares compounds with KCNQ2 enhance. Kir2.1-expressing cells, FluxOR thallium flux fluorescence; active compounds read low. Tl flux remaining, % of negative control (active compounds read low), % at 10 µM. actives 41% (n = 2,300). AID 2032;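 active means Primary-screen hit whose thallium flux fell at least 3 control SD below untreated wells in both duplicates, with normal baseline fluorescence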;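 further: 0% = blank wells without stimulus and 100% = stimulated no-compound controls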
Target sequence (P35561 whole entry, looked up): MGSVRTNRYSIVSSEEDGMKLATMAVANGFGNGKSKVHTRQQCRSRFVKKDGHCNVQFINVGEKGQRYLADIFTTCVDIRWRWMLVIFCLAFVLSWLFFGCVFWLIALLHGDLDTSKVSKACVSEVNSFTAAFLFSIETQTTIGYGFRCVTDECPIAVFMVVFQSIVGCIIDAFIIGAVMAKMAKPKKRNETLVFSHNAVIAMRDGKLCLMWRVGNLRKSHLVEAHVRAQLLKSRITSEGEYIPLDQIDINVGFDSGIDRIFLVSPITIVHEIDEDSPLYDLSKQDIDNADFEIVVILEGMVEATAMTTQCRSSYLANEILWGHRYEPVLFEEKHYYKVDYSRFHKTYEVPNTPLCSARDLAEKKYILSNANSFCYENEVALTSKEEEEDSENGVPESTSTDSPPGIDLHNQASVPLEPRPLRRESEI
HEK293 Tl flux – counter-screen for Kir2.1 inhibitors: effect in parental HEK293 cells; shares compounds with KCNQ2 enhance; FluxOR thallium flux fluorescence; 0% = unstimulated blank wells; FluxOR signal as % of negative control (100 = no effect), % at 10 µM; actives 19% (n = 2,300); AID 2105;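 active means dye signal at least 3 control SD above or below untreated wells in both duplicates, raw fluorescence within 3, either direction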;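 further: percent is based on the flux ratio of peak minus minimum fluorescence over baseline F0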
CHO-K1 ctr – counter-screen for KCNQ2 potentiators: effect in parental CHO-K1 cells; shares compounds with KCNQ2 enhance; FluxOR thallium flux fluorescence; zero = vehicle mean+3SD, 100% = vehicle-minus-blank window; activity increase over 3SD of controls, % at 10 µM; actives 43% (n = 1,200); AID 2282;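 active means signal rise of at least 3 SD above the untreated control mean, in both duplicate wells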;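 further: counter screen of KCNQ2 potentiator hits so any rise reflects channel-independent effects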
KCNQ1 pot spec – selectivity of KCNQ2 potentiators: effect on human KCNQ1; activation over 3SD threshold, % at 10 µM; CHO KCNQ1 stable, FluxOR thallium flux fluorescence; beyond 3SD, as % of vehicle-control signal; shares compounds with KCNQ2 enhance; AID 2283; actives 28% (n = 1,200);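 active means fluorescence ratio rise of at least 3 SD of vehicle wells above their mean, in both replicate wells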;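 further: 0% = vehicle mean plus 3 SD and 100% = vehicle minus unstimulated blank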
KCNQ2 pot conf – rat KCNQ2 channel potentiator confirmation. shares compounds with KCNQ2 enhance. CHO-KCNQ2 cells, FluxOR thallium flux fluorescence. potentiation, less the hit threshold, % at 10 µM. actives 68% (n = 1,200). AID 2287;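 active means fluorescence ratio rising 3 SD or more over the vehicle control mean in both replicates, plus primary screen hit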;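 further: peak minus minimum thallium fluorescence divided by baseline after K/Tl stimulus; 0% = vehicle mean plus 3 SD and 100% = vehicle minus unstimulated blank difference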
Kir2-1 sel – selectivity of KCNQ2 potentiators: effect on mouse Kir2.1 | HEK293 Kir2.1, FluxOR thallium flux fluorescence | AID 2345 | shares compounds with KCNQ2 enhance | activity over 3SD threshold, % at 10 µM | actives 2% (n = 1,200);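 active means fluorescence ratio rise of at least 3 SD above the vehicle-control mean, seen in both replicates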;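 further: 0% = vehicle mean plus 3 SD and 100% = vehicle minus no-stimulus blank window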
KCNQ2 W236L MoA – potentiates the retigabine-insensitive rat KCNQ2 W236L mutant channel | shares compounds with KCNQ2 enhance | CHO KCNQ2-W236L, automated patch clamp current | current increase over 3SD of negative controls (%), active compounds read high, % at 25 µM | actives 10% (n = 940);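 active means current increase at least 3 SD of the untreated controls above them in both duplicate recordings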
* hit, by the source's call; i = inactive; nt = no result given.

SMILES | KCNQ2 enhance | KCNQ2 block | Kir21 confirm | HEK293 Tl flux | others
O=C(NCc1ccc(F)cc1)Nc1cccc(Cl)c1 | 5.8* | i | i | i | CHO-K1 ctr=87*;KCNQ1 pot spec=54*;KCNQ2 pot conf=13*;Kir2-1 sel=-36;KCNQ2 W236L MoA=i
Cn1c(=O)c(=O)n(C)c2cc(S(=O)(=O)CCC(=O)Nc3c(F)c(F)c(F)c(F)c3F)ccc21 | 2.9 | i | nt | nt
CCOC(=O)C(=NCCCN(C)C)NNc1cc(C(F)(F)F)ccc1Cl | 0.02 | i | nt | nt
O=C(NCCc1ccccc1F)C1CCCN1S(=O)(=O)c1ccc2ccccc2c1 (configuration not stated) | nt | i | nt | nt
C#CCOCCOCCOCCNc1nc(N2CCN(C(=O)[C@H](CCC(=O)O)n3cc(C(N)CC(C)C)nn3)CC2)nc(N2CCN(C(=O)[C@H](Cc3ccc(O)cc3)n3cc(C(N)[C@H](C)CC)nn3)CC2)n1 (some centres not stated) | 0.3 | i | nt | nt
O=C1C=CC(=O)C(C2=C3C(=O)N(CCc4ccccc4)CC(=O)N3CCC2)=C1 | 0.29 | i | 69%* | 69%*
CCCSc1nnc(NC(=O)Nc2ccccc2OC)s1 | nt | i | nt | nt
O=[N+]([O-])c1ccc(/C=N/Nc2nc(N3CCCCC3)nc(N3CCCCC3)n2)cc1 | nt | i | nt | nt
O=S(=O)(CC(CN1CCCCC1)N1CCCCC1)c1ccc2ccccc2c1 (configuration not stated) | nt | i | nt | nt
COc1cccc(C(=O)Nc2c3c(nn2-c2ccc(Cl)cc2)CS(=O)(=O)C3)c1OC | nt | i | nt | nt
Nc1nccnc1C(=O)OCC(=O)Nc1ccc2[nH]c(=O)[nH]c2c1 | 0.11 | i | nt | nt
C=CCn1c(SCC(=O)NC(C)(C)C)nnc1-c1ccccc1O | nt | i | nt | nt
O=C(NNC(=S)NC(=O)c1ccc(Br)cc1)c1cccc([N+](=O)[O-])c1 | 7.6* | i | i | i | CHO-K1 ctr=-5;KCNQ1 pot spec=-15;KCNQ2 pot conf=-35;Kir2-1 sel=-38
Cc1ccc(-n2ncc(C(=O)Nc3cc(Cl)cc(Cl)c3)c2C2CCNCC2)cc1C | nt | i | i | i
COc1cccc(C(=O)Nc2ccncc2)c1OC | 7.2* | i | i | i | CHO-K1 ctr=-3;KCNQ1 pot spec=-17;KCNQ2 pot conf=-15;Kir2-1 sel=-42
N=C1S/C(=C\c2ccc(-c3cccc(Cl)c3)o2)C(=O)N1c1nccs1 | 6.5* | i | i | i | CHO-K1 ctr=-7;KCNQ1 pot spec=-22;KCNQ2 pot conf=6.8*;Kir2-1 sel=-39;KCNQ2 W236L MoA=i
Cc1ccc(C)c(S(=O)(=O)NCC(c2ccco2)N2CCc3ccccc3C2)c1 (configuration not stated) | nt | i | nt | nt
CCC(NC(=S)NC1CCCCC1)c1ccc(C(C)C)cc1 (configuration not stated) | 14* | i | i | i | CHO-K1 ctr=18*;KCNQ1 pot spec=-25;KCNQ2 pot conf=54*;Kir2-1 sel=-32;KCNQ2 W236L MoA=i
Cc1cc(OCC(=O)NNC(=S)NC(=O)c2ccc(Br)o2)ccc1Cl | 8.1* | i | i | i | CHO-K1 ctr=90*;KCNQ1 pot spec=-3;KCNQ2 pot conf=-22;Kir2-1 sel=-40
O=C(COc1ccccc1)Nc1cc(C(F)(F)F)ccc1N1CCCC1 | nt | i | nt | nt
FC(F)(F)c1cnc(Oc2ccc(-c3nnco3)cc2)c(Cl)c1 | nt | i | nt | nt
CCC(NC(=S)NC1CCCCC1)c1ccccc1 (configuration not stated) | 12* | i | nt | nt | CHO-K1 ctr=-9;KCNQ1 pot spec=-1;KCNQ2 pot conf=28*;Kir2-1 sel=-59;KCNQ2 W236L MoA=i
O=C(N/N=C/c1ccc([N+](=O)[O-])o1)c1sc2ccccc2c1Cl | 5.5* | i | i | i | CHO-K1 ctr=7.0*;KCNQ1 pot spec=-24;KCNQ2 pot conf=-15;Kir2-1 sel=-35
COc1cccc(-n2nnnc2SCC(=O)Nc2ccc(NC(C)=O)cc2)c1 | nt | i | nt | nt
Cc1ccc(C)c(CN2C(=O)NC3(CCCCCC3)C2=O)c1 | 1.2 | i | nt | nt
SMILES | KCNQ2 enhance | KCNQ2 block | Kir21 confirm | HEK293 Tl flux | others
COCCn1nnnc1C(c1cc2cc(OC)ccc2[nH]c1=O)N1CCC(Cc2ccccc2)CC1 (configuration not stated) | 0.73 | i | nt | nt
Oc1c(Cl)cc(Cl)cc1C=Nc1ccc(Br)cc1 | 7.1* | i | i | i | CHO-K1 ctr=-20;KCNQ1 pot spec=31*;KCNQ2 pot conf=16*;Kir2-1 sel=-25;KCNQ2 W236L MoA=i
COc1ccc(NC(=O)CCCC(=O)NCCc2ccc(OC)c(OC)c2)cc1 | 1.5 | i | nt | nt
Cc1ccccc1NCCC(=O)Nc1ccc(Cl)cc1 | 0.06 | i | nt | nt
CCCCCc1cc(=O)[nH]c(=S)[nH]1 | 0.07 | i | nt | nt
COc1ccc(CN2CCN(C(C)C)C(CCO)C2)cc1Cn1cncn1 (configuration not stated) | 0.79 | i | nt | nt
CCNC(=S)/N=C(/Nc1ccc(OC)cc1)Nc1nc(C)cc(C)n1 | nt | i | nt | nt
COc1ccc(CNC(=O)CCC(=O)Nc2nnc(C(F)(F)F)s2)cc1 | 0.03 | i | nt | nt
Cc1ccc(O)c(C(=O)CC(=O)c2ccc(Cl)cc2)c1 | 6.2* | i | i | i | CHO-K1 ctr=-9;KCNQ1 pot spec=-18;KCNQ2 pot conf=-11;Kir2-1 sel=-34
CC(=O)Nc1ccc(S(=O)(=O)NC(=O)C23CC4CC(CC(C4)C2)C3)cc1 | nt | i | nt | nt
N=c1n(CCN2CCCCC2)c2ccccc2n1CC(O)c1cccc(Br)c1 (configuration not stated) | nt | i | 40%* | i
COC(=O)c1cc([N+](=O)[O-])c(-n2cncn2)c([N+](=O)[O-])c1 | nt | i | 73%* | i
CC(C)c1cc(=O)n2[nH]c(N)nc2n1 | 0.41 | i | nt | nt
COc1ccc(CCN(Cc2nc3ccccc3c(=O)[nH]2)C(=O)c2ccco2)cc1 | 0.37 | i | nt | nt
Cc1cc(C)cc(NC(=S)N(CCN(C)C)Cc2cccs2)c1 | 0.55 | i | nt | nt
CC1=NN(c2ccc(Br)cc2)C(=O)/C1=C/c1ccc(-c2ccccc2C(=O)O)o1 | 7.1* | i | i | i | CHO-K1 ctr=-12;KCNQ1 pot spec=14*;KCNQ2 pot conf=19*;Kir2-1 sel=-33;KCNQ2 W236L MoA=i
COC(=O)c1nc(NNC(=O)c2ccccc2)sc1-c1ccccc1 | 2.2 | i | nt | nt
CCCCCCCn1c(=N)n(CC(O)c2ccco2)c2ccccc21 (configuration not stated) | 3.2 | i | 45%* | i
CC(C)N(Cc1ccccc1)C(=O)CCc1ccccc1 | nt | i | nt | nt
CCOc1ccc(N=C2NC(=O)SC2CC(=O)OC)cc1 (configuration not stated) | nt | i | nt | nt
O=C(NCCO)/C(=C/c1ccc2c(c1)OCO2)NC(=O)c1ccc(Br)cc1 | nt | i | nt | nt
Cc1cccc(NC(=S)NCc2ccc3c(c2)OCO3)c1 | 0.23 | i | nt | nt
S=c1nc(Cc2ccccc2)[nH]c2ccccc12 | 11* | i | i | 323%* | CHO-K1 ctr=45*;KCNQ1 pot spec=-13;KCNQ2 pot conf=40*;Kir2-1 sel=-30;KCNQ2 W236L MoA=i
Cc1cccc(/C=C2/S/C(=N/N=C3\CC4CCC3(C)C4(C)C)NC2=O)c1 (configuration not stated) | 21* | i | i | i | CHO-K1 ctr=-17;KCNQ1 pot spec=-26;KCNQ2 pot conf=-6;Kir2-1 sel=-19;KCNQ2 W236L MoA=i
Cc1ccc(S(=O)(=O)N2CCCN(C(=O)c3cc4ccccc4[nH]3)CC2)cc1 | nt | i | nt | nt
CS(=O)(=O)N(CC(=O)Nc1ccccc1-c1ccccc1)c1ccccc1 | nt | i | nt | nt
Cc1ccc(NC(=O)Cn2nc(C(=O)O)c3ccccc3c2=O)c([N+](=O)[O-])c1 | 0.03 | i | nt | nt
